HCV inhibitor: qHTS Assay for Inhibitors of Hepatitis C Virus (HCV); 340,000 compounds, 3.4% hits; Huh7.5.1 HCVcc-Cre infection, luciferase reporter, 44 h; Potency, µM (doses to about 41.8 µM), for inactives: top-dose activity change, negative = inhibition, hits mostly inhibitors; also: % is scaled to controls: 0 for no effect and ±100 for the full control effect
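1,000 cells/well; 4 h culture; + compound; + HCVcc-Cre (~0.5 moi); 44 h; luciferase substrate, RT 15 min; read 15 sec.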
SARS PLpro yeast: qHTS of Yeast-based Assay for SARS-CoV PLP. 330,000 compounds, 0.19% hits. S. cerevisiae expressing SARS-CoV PLpro, growth rescue. Potency, µM (top dose mostly 32.9 µM), for inactives: at the highest dose activity, positive = growth rescue, usual class: activators; calls by dose curve; also: 0% is about no effect; nearly all actives have a fitted effect of over 55% in size
NS1 function inh: qHTS Assay for Inhibitors of Influenza NS1 Protein Function; Potency, µM (titrated, usually from 46.1 µM), inactives show at the top dose activity, positive = more growth; 270,000 compounds, 0.4% hits; AID 2326, 2010; calls by dose curve; also: actives are rising curves; nearly all actives have a fitted effect of over 50% in size
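In this qHTS, NS1 from influenza A is expressed in budding yeast, where it slows growth. Cells are switched from glucose to 2% galactose medium (pH 6.0, -URA), treated with compound, and growth recovery is read at OD600.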
Pf growth 96h: Primary qHTS for delayed death inhibitors of the malarial parasite plastid, 96 hour incubation; P. falciparum luciferase reporter growth, 96 h; Potency, µM (series often up to 28.7 µM), for the others: at the highest dose activity change, negative = inhibition, usual class: inhibitors; 320,000 compounds, 6.9% hits; AID 504834, 2011; also: % is scaled to controls: 0 for no effect and ±100 for the full control effect
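Parasite growth measured via integrated firefly luciferase reporter in P. falciparum. Infected erythrocytes at 2% hematocrit, 0.05% parasitemia final were treated 96 hours at 37 C under 5% CO2, and luminescence was read.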
AMA1 RON2 block: qHTS for Inhibitors of AMA1-RON; Towards Development of Antimalarial Drug Lead: Primary Screen | Plasmodium falciparum AMA1 (3D7) - RON2 peptide interaction | AlphaScreen AMA1-biotinylated RON2 peptide binding | Potency, µM (titrated, usually from 58.2 µM), for inactives: top-dose activity change, negative = inhibition, usual class: inhibitors | 360,000 compounds, 0.2% hits;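 also: 0% = vehicle wells and -100% = peptide control; nearly all actives have a fitted effect of over 45% in size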
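AMA1 (3D7) with his tag at 25 nM final met compounds first, then biotinylated RON2 peptide at 25 nM; detection used donor plus acceptor beads, 10 µg/mL apiece, read by AlphaScreen after 30 min at room temperature.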
Pf growth 48h: Primary qHTS for delayed death inhibitors of the malarial parasite plastid, 48 hour incubation; Potency, µM (doses to about 28.7 µM), for inactives: top-dose activity change, negative = inhibition, actives largely listed as inhibitors; AID 504832, 2011; P. falciparum luciferase growth in erythrocytes, 48 h; 310,000 compounds, 5.9% hits; also: % is scaled to controls: 0 for no effect and ±100 for the full control effect
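Parasite viability was followed by luminescence of a genomically integrated firefly luciferase. Cultures held 0.1% parasitemia at 2% hematocrit (final), incubated under 5% CO2 at 37 C.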
* marks the source's active call; other numbers are inactive results; u = inconclusive; x = not tested or not shown; [ ] = another dose, or the depositor's remark. Only some compounds are listed: those with a hit (about 12% of all), similar ones and a draw of the others. Unless noted, calls follow the shape of the dose curve; as a rule, active = well fitted curve in the direction sought with a large enough effect; inconclusive = small, poorly fitted or top-dose-only effect, or another doubt; inactive = no such curve, though single readings can be large; an effect the other way counts as inactive or inconclusive. Potency is read from the fitted curve at half-maximal effect.

SMILES	HCV inhibitor	SARS PLpro yeast	NS1 function inh	Pf growth 96h	AMA1 RON2 block	Pf growth 48h
O=C(Nc1ccc(F)cc1)C1CCCN(S(=O)(=O)c2cccc3nonc23)C1 (centres undefined)	2%	10%	-2%	3.7µM*	-5%	-20%
Cc1ccc(C)c(OCCn2cc(/C=C(\C#N)C(=O)NCc3ccco3)c3ccccc32)c1	-19%	-1%	7%	0%	42%	9.3µM*
COc1cc(/C=C(/C#N)C(=O)Nc2ccccc2)ccc1OCc1ccc(C(=O)O)cc1	-3%	-2%	x	-98%	9%	-1%
CCCCOc1ccc(-c2nnc(-c3ccncc3)o2)cc1	u	-2%	-38%	28%	-1%	u
Cc1nnc(Sc2cc(NCCO)c([N+](=O)[O-])c3nonc23)s1	u	4%	x	30%	-4%	u
Cc1cc2nnc(SCC(=O)NCC(c3ccccc3)N(C)C)n2c2ccccc12 (centres undefined)	x	2%	14%	u	19%	-7%
CCN1CCc2nc3ccccc3c(C(=O)Nc3ccc(F)cc3)c2C1	-13%	-1%	-3%	u	-3%	2.1µM*
O=C(Nc1cccnc1)c1cccc(S(=O)(=O)N2CCc3ccccc32)c1	u	0%	x	3.3µM*	14%	10µM*
O=C(NCc1nnc(SCC(=O)N2CCCC2)o1)c1c(F)cccc1F	12%	0%	-1%	20%	2%	-3%
OC1CCCCC1	-9%	-6%	x	26%	4%	32%
CCc1nc(SCC(=O)c2ccccc2)c2ccccc2n1	u	-1%	1%	u	0%	u
CC(=O)Nc1ccccc1N(CC(O)Cn1c2ccccc2c2ccccc21)S(=O)(=O)c1ccc(C)cc1 (centres undefined)	11µM*	-4%	u	u	-4%	u
COCCN(Cc1ccccc1)C(=O)c1cccc(S(=O)(=O)N2CCCc3ccccc32)c1	10µM*	4%	x	-22%	-6%	u
COc1cc2ccccc2cc1C(=O)OCC(=O)N(CC(C)C)c1c(N)n(Cc2ccccc2)c(=O)[nH]c1=O	u	1%	x	u	15%	10µM*
COc1cc(OC)cc(C(=O)N[C@H](C(=O)NC2CCCc3ccccc32)C(C)C)c1 (some centres undefined)	-4%	2%	x	x	-8%	x
CC(=O)Nc1ccc(NC(=O)C(C)Oc2ccccc2F)cc1 (centres undefined)	6%	-2%	-2%	19%	0%	-23%
O=C(O)CNC(=O)c1ccc([As](=O)(O)O)cc1	x	x	-5%	x	x	x
O=C(NC1CCCC1)c1ccc(Cl)c(S(=O)(=O)N2CCOCC2)c1	-10%	5%	5%	9%	9%	4.7µM*
CC(C)c1ccc(-c2noc(C3CCCN(C(=O)c4ccc(F)cc4F)C3)n2)cc1 (centres undefined)	11µM*	-7%	-47%	51%	8%	u
CCOC(=O)N1CCN(C(=O)CSC2=NS(=O)(=O)c3cc(F)ccc3N2)CC1	11%	7%	x	-1%	4%	u
COC(=O)c1onc(-c2ccccc2)c1C(=O)OC	26%	10%	-10%	9%[5.75 µM]	2%	13%
CN(C)S(=O)(=O)c1cccc(NC(=O)/C=C/c2ccc(S(=O)(=O)N3CCOCC3)cc2)c1	u	2%	x	u	5%	8.3µM*
COc1ccc2[nH]cc(CCn3ccc(O)c(C/C=C/c4ccccc4)c3=O)c2c1	u	0%	u	u	u	9.3µM*
CC1(C)CC2CC(C)(CN2C(=O)COC(=O)c2cncc(Br)c2)C1 (centres undefined)	4%	2%	x	30%	-8%	12%
N[C@@H](CCCC(=O)O)C(=O)O	x	x	-6%	x	x	x
SMILES	HCV inhibitor	SARS PLpro yeast	NS1 function inh	Pf growth 96h	AMA1 RON2 block	Pf growth 48h
Cc1ccc(-c2csc(N3CCN(c4ccc5nc(-c6ccncc6)n(CCN6CCCCC6)c5c4)CC3)n2)cc1	u	-9%	8%	u	-10%	1.5µM*
OC1(c2ccc(Cl)cc2)CCN(Cc2cn[nH]c2-c2ccccc2)CC1	u	0%	6%	9.3µM*	6%	u
N=c1n(CC(=O)c2ccc([N+](=O)[O-])cc2)c2ccccc2n1Cc1ccccc1	u	-15%	5%	u	1%	8.3µM*
Oc1ccc(Cl)c2cccnc12	u	x	x	12µM*	6%	13µM*
Cc1c(C)c2ccc(OC(C)C(=O)NCCCN3CCOCC3)c(C)c2oc1=O (centres undefined)	-5%	1%	0%	33%	-4%	7%
COc1ccc(OC)c(Cc2nnc(CCC(=O)NC3C4CC5CC(C4)CC3C5)o2)c1 (centres undefined)	5%	1%	-10%	0%	14%	10µM*
CSCCCN1CCCC(CO)(Cc2ccccc2F)C1 (centres undefined)	5%	2%	-16%	u	23%	18%
CCCCN1C(=O)C2(NNc3ccccc3O2)c2ccccc21 (centres undefined)	u	-30%	-33%	x	-3%	10µM*
COC(=O)C1=C(C)N(Cc2ccccc2)C(=S)N[C@H]1CCc1ccccc1	x	12%	13%	-6%	x	u
C[C@@H]1C(=O)NC2=Nc3cccc(Cl)c3CN21	x	x	-15%	10%	x	8%
CCc1ccc(NC(=O)CSc2nc(NS(=O)(=O)c3ccccc3)cc(=O)[nH]2)cc1	u	1%	8%	4.1µM*	-13%	u
CCCc1nnc(NC(=O)C2CCN(C(=O)C3CC(=O)N(c4ccc(C)cc4)C3)CC2)s1 (centres undefined)	-1%	2%	-8%	23%	-3%	u
CCOC(=O)c1[nH]c(C)c(C(=O)/C=C/c2ccc(C(=O)O)cc2)c1C	-9%	19%	-4%	u	0%	12µM*
Cc1ccccc1-c1csc(N)n1	-1%	x	x	x	-15%	x
CCOc1ccc(NC(=S)Nc2ccc(OC)cc2)cc1	5%	0%	0%	u	-9%	-11%
C=C(C)CN(CC)C(=O)CSc1ccc(S(=O)(=O)N2CCN(Cc3ccccc3)CC2)cn1	u	-3%	x	8.3µM*	-9%	u
COc1cc(Cl)c(C)cc1NC(=O)CN(C)Cc1cccc(OC)c1OC	10µM*	-8%	2%	-37%	14%	u
